In assay [1] the target is High affinity nerve growth factor receptor (Homo sapiens) (UniProt P04629). The conditions noted are these: at 1 µM.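 Note: each value is the mean percent inhibition of TRKA.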
For assay [2], the target named is BDNF/NT-3 growth factors receptor (Homo sapiens) (UniProt Q16620). The following applies: at 0.1 µM.
The target is the same in assay [3]. The conditions noted are these: at 1 µM.
In assay [4] the target is NT-3 growth factor receptor (Homo sapiens) (UniProt Q16288). The conditions noted are these: at 0.1 µM.
Assay [5] shares this target. The conditions noted are these: at 1 µM.
Assay [6] has as its target T1, Tyrosine-protein kinase TXK (Homo sapiens) (UniProt P42681).
T1 sequence (whole entry): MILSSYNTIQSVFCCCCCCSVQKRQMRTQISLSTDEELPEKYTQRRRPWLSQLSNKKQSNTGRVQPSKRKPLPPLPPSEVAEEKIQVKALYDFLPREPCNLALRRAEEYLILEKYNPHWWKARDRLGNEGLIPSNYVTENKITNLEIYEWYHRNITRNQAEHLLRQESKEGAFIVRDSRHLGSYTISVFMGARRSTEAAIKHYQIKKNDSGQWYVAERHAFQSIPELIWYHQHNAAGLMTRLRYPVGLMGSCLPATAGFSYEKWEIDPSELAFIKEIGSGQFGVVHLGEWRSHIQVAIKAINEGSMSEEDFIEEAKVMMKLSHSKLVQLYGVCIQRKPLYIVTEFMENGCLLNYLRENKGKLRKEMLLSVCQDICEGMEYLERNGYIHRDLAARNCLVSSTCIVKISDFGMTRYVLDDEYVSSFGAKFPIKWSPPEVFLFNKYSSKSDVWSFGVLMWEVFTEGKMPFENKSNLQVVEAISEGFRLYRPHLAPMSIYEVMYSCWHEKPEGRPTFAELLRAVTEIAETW
The following applies: at 0.1 µM.

The target of assay [7] is T1, Tyrosine-protein kinase TXK (Homo sapiens). The conditions noted are these: at 1 µM.
Assay [8] addresses Non-receptor tyrosine-protein kinase TYK2 (Homo sapiens) (UniProt P29597). The following applies: at 0.1 µM.
The target of assay [9] is T2, Dual specificity protein kinase TTK (Homo sapiens) (UniProt P33981).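 Note: reported figures are mean TTK inhibition at 1 µM.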
T2 sequence (whole entry): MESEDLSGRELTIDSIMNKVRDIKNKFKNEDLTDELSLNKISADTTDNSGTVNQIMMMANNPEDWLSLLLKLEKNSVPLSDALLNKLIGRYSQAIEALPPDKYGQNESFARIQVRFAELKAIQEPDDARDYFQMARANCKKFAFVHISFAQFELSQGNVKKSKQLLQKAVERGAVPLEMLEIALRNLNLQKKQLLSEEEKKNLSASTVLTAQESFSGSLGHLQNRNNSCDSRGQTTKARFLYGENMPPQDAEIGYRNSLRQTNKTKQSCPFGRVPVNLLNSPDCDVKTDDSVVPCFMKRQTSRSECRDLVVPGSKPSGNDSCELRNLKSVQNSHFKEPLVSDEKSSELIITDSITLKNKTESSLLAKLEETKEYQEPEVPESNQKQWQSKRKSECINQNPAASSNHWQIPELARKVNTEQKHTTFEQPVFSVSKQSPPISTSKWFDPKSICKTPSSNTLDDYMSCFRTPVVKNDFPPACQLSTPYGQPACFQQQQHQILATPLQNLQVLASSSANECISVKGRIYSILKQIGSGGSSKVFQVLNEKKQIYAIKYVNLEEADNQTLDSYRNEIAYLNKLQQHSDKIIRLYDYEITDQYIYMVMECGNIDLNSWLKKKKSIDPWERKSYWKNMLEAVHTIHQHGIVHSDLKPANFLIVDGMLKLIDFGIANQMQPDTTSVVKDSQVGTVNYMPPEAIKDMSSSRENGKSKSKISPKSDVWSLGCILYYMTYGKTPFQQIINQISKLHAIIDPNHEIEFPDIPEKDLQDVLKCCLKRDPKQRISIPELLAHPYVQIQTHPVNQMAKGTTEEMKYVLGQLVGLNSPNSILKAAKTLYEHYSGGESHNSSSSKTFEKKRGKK
The conditions noted are these: at 1 µM.

The target in assay [10] is T3, Aurora kinase A (Homo sapiens) (UniProt O14965).
T3 sequence (whole entry): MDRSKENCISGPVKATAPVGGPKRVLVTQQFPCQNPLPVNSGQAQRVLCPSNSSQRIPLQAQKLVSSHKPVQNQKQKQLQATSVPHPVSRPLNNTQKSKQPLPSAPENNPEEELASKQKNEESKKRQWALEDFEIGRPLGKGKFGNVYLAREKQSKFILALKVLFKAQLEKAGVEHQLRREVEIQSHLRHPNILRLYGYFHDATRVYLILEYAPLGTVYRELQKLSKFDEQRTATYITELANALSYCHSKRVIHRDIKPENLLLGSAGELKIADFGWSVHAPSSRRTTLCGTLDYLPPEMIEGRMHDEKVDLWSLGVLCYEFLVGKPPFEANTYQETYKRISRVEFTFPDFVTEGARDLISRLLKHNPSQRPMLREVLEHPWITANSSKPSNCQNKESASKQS
The following applies: at 0.1 µM.

In assay [11] the target is T3, Aurora kinase A (Homo sapiens). The following applies: at 1 µM.
Assay [12] addresses Aurora kinase B (Homo sapiens) (UniProt Q96GD4). The following applies: at 0.1 µM.
For assay [13] the target is unchanged. The conditions noted are these: at 1 µM.
Assay [14] deals with T4, Aurora kinase C (Homo sapiens) (UniProt Q9UQB9).
T4 sequence (whole entry): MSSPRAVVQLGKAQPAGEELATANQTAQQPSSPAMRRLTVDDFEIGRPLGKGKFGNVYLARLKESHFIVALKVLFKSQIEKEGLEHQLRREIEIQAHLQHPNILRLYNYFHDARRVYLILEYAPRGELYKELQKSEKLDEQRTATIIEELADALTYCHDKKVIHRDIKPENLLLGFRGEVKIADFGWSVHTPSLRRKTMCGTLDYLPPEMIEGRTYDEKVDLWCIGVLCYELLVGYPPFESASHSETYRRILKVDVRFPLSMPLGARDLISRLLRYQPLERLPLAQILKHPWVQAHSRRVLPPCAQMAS
The following applies: at 0.1 µM.

For assay [15], the target named is T4, Aurora kinase C (Homo sapiens). The conditions noted are these: at 1 µM.
Assay [16] concerns the target Serine/threonine-protein kinase 10 (Homo sapiens) (UniProt O94804). The following applies: at 0.1 µM.
Assay [17] has the same target. The conditions noted are these: at 1 µM.
In assay [18] the target is T5, Mitogen-activated protein kinase kinase kinase kinase 2 (Homo sapiens) (UniProt Q12851).
T5 sequence (whole entry): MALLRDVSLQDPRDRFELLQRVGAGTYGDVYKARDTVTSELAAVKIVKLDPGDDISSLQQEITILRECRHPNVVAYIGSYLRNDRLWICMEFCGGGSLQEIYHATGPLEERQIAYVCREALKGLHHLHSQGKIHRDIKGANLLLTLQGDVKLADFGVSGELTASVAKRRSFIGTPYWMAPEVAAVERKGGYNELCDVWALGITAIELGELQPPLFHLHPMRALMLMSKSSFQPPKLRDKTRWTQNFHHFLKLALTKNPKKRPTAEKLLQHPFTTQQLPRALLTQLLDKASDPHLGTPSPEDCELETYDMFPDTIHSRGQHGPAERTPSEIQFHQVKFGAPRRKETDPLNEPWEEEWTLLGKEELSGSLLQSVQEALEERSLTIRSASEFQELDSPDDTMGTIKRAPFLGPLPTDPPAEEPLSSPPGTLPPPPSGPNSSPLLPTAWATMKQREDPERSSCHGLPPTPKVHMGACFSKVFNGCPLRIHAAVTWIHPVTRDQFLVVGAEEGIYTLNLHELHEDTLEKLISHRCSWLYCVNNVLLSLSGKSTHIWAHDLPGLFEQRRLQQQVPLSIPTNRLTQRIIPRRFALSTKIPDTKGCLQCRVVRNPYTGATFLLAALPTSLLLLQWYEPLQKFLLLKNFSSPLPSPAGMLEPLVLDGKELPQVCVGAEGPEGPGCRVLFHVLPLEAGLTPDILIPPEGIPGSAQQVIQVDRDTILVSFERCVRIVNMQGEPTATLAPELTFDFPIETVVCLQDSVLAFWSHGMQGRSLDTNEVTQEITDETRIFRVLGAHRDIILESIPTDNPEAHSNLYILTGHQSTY
The conditions noted are these: at 0.1 µM.

The target of assay [19] is T5, Mitogen-activated protein kinase kinase kinase kinase 2 (Homo sapiens). The conditions noted are these: at 1 µM.
The target of assay [20] is Mitogen-activated protein kinase kinase kinase kinase 4 (Homo sapiens) (UniProt O95819). The conditions noted are these: at 0.1 µM.

For four compounds, inhibition results are on record in ChEMBL document CHEMBL1961873, “Compounds: GSK PKIS; Assays: Nanosyn kinase panel” (2012).

Values joined by “and” are separate entries in the source; they are usually repeats but may differ in a detail not shown here. Equal values may be shown once.

Sequence of High affinity nerve growth factor receptor (Homo sapiens) (P04629 33-796 limits assumed): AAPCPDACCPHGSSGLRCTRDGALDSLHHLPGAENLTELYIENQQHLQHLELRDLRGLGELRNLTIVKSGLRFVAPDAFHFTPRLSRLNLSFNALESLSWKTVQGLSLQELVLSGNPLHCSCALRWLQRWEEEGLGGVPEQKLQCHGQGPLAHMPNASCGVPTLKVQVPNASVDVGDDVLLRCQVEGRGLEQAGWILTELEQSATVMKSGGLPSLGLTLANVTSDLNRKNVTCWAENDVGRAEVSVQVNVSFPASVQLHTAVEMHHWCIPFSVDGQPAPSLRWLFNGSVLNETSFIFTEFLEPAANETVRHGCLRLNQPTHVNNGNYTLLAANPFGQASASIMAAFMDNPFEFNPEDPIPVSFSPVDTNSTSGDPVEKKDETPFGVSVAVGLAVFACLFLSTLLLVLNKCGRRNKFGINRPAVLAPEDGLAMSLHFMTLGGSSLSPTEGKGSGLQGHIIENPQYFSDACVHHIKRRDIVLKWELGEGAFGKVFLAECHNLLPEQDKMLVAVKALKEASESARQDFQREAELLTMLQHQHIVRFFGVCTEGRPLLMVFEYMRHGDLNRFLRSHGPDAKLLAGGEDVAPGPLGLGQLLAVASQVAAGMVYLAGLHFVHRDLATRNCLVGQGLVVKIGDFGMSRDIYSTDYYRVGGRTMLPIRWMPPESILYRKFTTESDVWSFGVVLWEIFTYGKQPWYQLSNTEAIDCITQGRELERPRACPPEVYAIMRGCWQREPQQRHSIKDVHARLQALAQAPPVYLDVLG
Sequence of Non-receptor tyrosine-protein kinase TYK2 (Homo sapiens) (P29597 whole entry): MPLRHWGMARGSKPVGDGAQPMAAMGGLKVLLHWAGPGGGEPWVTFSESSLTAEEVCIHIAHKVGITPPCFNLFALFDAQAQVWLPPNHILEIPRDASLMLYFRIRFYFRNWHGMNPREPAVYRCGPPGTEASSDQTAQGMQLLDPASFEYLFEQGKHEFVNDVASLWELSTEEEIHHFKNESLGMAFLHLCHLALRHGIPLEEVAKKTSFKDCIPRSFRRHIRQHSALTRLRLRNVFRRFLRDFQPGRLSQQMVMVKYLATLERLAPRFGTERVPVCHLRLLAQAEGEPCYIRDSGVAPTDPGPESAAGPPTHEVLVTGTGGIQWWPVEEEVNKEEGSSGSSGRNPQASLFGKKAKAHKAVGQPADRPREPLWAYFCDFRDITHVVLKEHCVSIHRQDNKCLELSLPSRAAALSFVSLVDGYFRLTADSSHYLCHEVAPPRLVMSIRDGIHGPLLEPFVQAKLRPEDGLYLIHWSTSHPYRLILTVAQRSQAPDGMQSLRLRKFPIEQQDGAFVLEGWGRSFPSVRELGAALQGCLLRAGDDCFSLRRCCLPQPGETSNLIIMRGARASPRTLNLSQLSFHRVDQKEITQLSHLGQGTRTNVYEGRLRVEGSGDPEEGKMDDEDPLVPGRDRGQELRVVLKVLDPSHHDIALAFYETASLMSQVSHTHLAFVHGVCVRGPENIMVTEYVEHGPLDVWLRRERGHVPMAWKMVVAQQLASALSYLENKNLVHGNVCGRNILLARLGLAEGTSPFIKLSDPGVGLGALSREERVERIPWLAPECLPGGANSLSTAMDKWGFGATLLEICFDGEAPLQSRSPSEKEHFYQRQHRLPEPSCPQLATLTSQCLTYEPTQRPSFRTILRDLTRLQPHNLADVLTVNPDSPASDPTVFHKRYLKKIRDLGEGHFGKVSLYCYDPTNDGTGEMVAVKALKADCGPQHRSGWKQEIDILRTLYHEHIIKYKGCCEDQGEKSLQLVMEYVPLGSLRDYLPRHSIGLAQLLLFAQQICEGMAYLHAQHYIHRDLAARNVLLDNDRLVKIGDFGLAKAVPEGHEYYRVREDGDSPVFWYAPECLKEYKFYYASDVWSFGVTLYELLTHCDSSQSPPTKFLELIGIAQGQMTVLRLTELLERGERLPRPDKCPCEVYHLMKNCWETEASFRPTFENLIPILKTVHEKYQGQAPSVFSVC
Sequence of BDNF/NT-3 growth factors receptor (Homo sapiens) (Q16620 32-822 limits assumed): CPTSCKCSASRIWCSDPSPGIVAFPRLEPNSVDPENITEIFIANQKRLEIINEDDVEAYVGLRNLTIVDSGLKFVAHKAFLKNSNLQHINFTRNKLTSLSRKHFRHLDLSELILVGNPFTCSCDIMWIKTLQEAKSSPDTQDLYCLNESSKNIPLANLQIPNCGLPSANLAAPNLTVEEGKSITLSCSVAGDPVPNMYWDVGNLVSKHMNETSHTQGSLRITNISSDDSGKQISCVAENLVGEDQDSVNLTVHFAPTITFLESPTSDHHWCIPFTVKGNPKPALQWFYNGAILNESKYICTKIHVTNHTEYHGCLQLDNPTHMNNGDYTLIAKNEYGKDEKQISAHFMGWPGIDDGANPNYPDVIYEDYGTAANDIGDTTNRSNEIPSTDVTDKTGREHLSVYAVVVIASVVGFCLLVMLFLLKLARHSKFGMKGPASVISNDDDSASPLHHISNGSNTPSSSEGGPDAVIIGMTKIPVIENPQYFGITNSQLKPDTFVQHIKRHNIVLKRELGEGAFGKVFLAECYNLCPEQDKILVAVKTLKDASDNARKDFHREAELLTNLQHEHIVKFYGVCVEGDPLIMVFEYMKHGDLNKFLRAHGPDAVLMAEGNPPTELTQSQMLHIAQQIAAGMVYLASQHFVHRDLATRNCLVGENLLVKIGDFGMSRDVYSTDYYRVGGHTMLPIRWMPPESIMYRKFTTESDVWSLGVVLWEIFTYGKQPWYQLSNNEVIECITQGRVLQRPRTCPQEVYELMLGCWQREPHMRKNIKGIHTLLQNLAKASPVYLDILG
Sequence of Mitogen-activated protein kinase kinase kinase kinase 4 (Homo sapiens) (O95819 2-1239 limits assumed): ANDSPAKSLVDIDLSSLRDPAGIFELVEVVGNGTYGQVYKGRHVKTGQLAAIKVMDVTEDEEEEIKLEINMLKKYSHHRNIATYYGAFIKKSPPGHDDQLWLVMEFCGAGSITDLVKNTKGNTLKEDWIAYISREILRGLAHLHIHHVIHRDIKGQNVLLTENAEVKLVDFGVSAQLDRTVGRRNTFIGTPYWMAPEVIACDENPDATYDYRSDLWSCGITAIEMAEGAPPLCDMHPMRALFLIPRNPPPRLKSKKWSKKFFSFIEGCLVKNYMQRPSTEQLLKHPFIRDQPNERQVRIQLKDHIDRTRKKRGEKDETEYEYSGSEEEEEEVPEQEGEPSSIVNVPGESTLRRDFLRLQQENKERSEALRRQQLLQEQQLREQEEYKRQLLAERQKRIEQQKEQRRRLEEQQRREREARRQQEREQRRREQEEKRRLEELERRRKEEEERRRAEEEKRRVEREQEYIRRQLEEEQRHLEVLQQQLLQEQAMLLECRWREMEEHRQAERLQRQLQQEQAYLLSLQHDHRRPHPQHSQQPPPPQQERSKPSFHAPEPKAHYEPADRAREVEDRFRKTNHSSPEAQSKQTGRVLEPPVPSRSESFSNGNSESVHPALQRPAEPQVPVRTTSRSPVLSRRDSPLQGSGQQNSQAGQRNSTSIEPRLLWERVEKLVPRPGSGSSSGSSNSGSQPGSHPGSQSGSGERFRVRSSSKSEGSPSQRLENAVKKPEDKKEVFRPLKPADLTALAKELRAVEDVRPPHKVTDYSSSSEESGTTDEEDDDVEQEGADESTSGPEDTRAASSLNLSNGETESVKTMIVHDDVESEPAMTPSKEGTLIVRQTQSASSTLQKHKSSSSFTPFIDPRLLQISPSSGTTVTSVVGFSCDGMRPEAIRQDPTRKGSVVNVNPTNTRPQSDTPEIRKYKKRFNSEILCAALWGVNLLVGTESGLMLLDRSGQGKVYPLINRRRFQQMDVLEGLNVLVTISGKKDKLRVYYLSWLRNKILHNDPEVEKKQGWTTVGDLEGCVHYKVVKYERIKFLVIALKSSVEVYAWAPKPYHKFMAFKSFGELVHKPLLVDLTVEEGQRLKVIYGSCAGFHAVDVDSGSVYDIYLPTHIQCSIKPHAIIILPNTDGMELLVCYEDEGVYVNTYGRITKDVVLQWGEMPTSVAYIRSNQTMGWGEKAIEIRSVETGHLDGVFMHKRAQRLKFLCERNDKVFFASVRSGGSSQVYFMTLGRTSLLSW
Sequence of NT-3 growth factor receptor (Homo sapiens) (Q16288 32-839 limits assumed): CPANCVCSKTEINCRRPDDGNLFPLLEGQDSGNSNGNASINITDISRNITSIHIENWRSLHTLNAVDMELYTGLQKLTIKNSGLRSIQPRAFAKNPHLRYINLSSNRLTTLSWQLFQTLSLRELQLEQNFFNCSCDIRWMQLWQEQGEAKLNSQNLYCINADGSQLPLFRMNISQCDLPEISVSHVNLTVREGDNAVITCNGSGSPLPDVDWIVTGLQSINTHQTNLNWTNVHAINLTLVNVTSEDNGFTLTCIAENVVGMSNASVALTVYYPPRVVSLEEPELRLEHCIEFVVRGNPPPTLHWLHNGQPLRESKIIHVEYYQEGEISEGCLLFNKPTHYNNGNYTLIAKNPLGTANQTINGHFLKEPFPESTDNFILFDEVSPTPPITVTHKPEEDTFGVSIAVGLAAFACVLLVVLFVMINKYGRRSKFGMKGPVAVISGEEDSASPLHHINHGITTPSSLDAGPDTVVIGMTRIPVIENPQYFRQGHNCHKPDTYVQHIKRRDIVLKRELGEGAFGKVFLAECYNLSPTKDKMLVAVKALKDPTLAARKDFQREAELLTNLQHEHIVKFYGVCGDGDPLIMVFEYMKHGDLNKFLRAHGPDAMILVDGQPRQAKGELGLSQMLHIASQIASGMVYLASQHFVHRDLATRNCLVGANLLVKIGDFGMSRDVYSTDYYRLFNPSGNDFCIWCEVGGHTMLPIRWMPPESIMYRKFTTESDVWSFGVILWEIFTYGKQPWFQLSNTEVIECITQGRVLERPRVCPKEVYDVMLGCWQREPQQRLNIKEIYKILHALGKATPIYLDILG

Regarding `N#Cc1ccc2c(-c3ccnc(NC4CC4)n3)c(-c3ccc(F)cc3)nn2c1`, the inhibition was -2.02% in [1]; 0.12% in assay [2]; 0.68% in [3]; -1.35% in assay [4]; -1.48% in assay [5]; 0.94% in [6]. The inhibition came to 12.3% in [7]; 0.53% in assay [8]; 3.53% in [9]; 0.84% in assay [10]; 0.56% in assay [11]; 0.7% in [12]. The inhibition in assay [13] was -0.38%; in assay [14] it was 0.81%; in assay [15], 5.38%; in assay [16], 2.63%; in assay [17], 4.13%; in assay [18], 0.19%. For the same compound, the figures for the inhibition in assay [19] and in [20] were 2.06% and 5.83%, respectively.
For `CN1CCN(Cc2ccc(-c3cc4ncnc(Nc5ccc(OCc6cccc(F)c6)c(Cl)c5)c4s3)o2)CC1`, the inhibition is 3.16% and 2.15% in assay [1]; 3.04% and 3.64% in assay [2]; 2.54% and 4.97% in [3]; 2.27% and 4.29% in assay [4]; 3.84% and 5.78% in [5]; -1.05% and 3.1% in assay [6]. For the same compound, the inhibition was 5.76% and 4.28% in assay [7]; -2.41% and -3.9% in [8]; 8.37% and 11.4% in assay [9]; 1.75% and 2.97% in assay [10]; 6.51% and 11.8% in assay [11]; 16% and 13% in assay [12]. Moreover, the inhibition in [13] is 45.6% and 53%; in assay [14], 4.18% and 3.42%; in [15], 26.1% and 40.5%; in assay [16], 17.4% and 22.1%; in [17] it was 56.8% and 67%; in [18], 2.1% and 1.95%. The inhibition in [19] is 13% and 8.01%; in assay [20], 2.96% and 6.93%.
For the compound `NS(=O)(=O)c1cccc(N/C=C2\C(=O)Nc3ccccc32)c1`, the inhibition came out at 16.2% in assay [1]; 6.02% in assay [2]; 32.9% in [3]; 6.86% in assay [4]; 32.3% in [5]; 4.29% in assay [6]. Further, the inhibition in [7] is 6.83%; in [8] it was -2.94%; in assay [9], 21.3%; in [10], 7.85%; in assay [11] it was 47.6%; in assay [12], 6.68%. Also, the inhibition in [13] was determined as 40.5%; in assay [14], 7.7%; in [15], 76.7%; in assay [16] it was 4.31%; in assay [17], 9.72%; in assay [18] it was 4.14%. For the same compound, the inhibition in assay [19] was 28.9%; in [20] it was 23.3%.
For `Cc1c2ccc(N(C)c3ccnc(Nc4cccc(S(N)(=O)=O)c4)n3)cc2nn1C`, the inhibition in [1] was found to be 7.91%; in assay [2] it was 4.05%; in assay [3] it was 9.82%; in assay [4] it was 4.05%; in assay [5], 11.1%; in assay [6], 20.5%. In addition, the inhibition in assay [7] was 59.4%; in assay [8], -3.68%; in assay [9] it was 29.9%; in assay [10], 11.7%; in assay [11] it was 72.2%; in assay [12], 12.5%. In addition, the inhibition in assay [13] amounted to 54.2%; in [14], 15.8%; in assay [15], 81.6%; in [16], 23.4%; in [17] it was 64.4%; in [18], 7.77%. In addition, the inhibition in assay [19] came to 41%; in assay [20], 11.1%.

What is called inhibition is the drop in the measured response relative to a control, in per cent.
